The list is not random: actives were taken first. Their share in the collection is about 12%.
FMDV inh: antivirals against foot and mouth disease virus | hit rate 1.2% among 410,000 | Potency, µM (titrated, usually from 57.9 µM), inactives show at the top dose activity change, negative = inhibition, actives largely listed as inhibitors | AID 1159524 | FMDV antiviral cell-based qHTS; calls by dose curve; tested in HEK293T cells; also: read-out not given here; potency is read from the fitted curve at half-maximal effect; % is scaled to controls: 0 for no effect and ±100 for the full control effect; nearly all actives have a fitted effect of over 45% in size
Shiga inhibitor: Shiga toxin inhibition; Vero cells, Shiga toxin protein synthesis inhibition reporter; inhibition, % at 38.7 µM; hit rate 9.2% among 290,000; AID 2315; in the data active = inhibition mostly above about 28%, no sharp cut-off; inactive = mostly below about 43%; also: 0% is about no effect
CHX counter: affects cycloheximide protein synthesis inhibition readout, counter-screen. cell reporter, cycloheximide protein synthesis inhibition counterscreen. max response, %. hit rate 12% among 300,000. AID 2314; in the data active = max response mostly above about 13%, no sharp cut-off; inactive = mostly below about 14%; also: read at 38.3 µM for the half of the compounds with a filed dose; 0% is about no effect
Sm TGR block: blocks Schistosoma mansoni thioredoxin glutathione reductase. hit rate 3% among 360,000. Potency, µM (titrated, usually from 114 µM), inactives show top-dose activity change, negative = inhibition, hits mostly inhibitors. purified TGR, DTNB reduction, TNB absorbance 405 nm; active = well fitted inhibition curve with a large enough effect; inconclusive = small, poorly fitted or top-dose-only effect; inactive = no such curve, though single readings can be large or run the other way; also: potency is read from the fitted curve at half-maximal effect; % is scaled to controls: 0 for no effect and ±100 for the full control effect; nearly all actives have a fitted effect of over 60% in size
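First, TGR (20 nM dispensed) and NADPH were mixed with compound. Second, a 15 min room-temperature incubation followed. Third, further NADPH and then DTNB were added to start the reaction. Finally, TNB absorbance was monitored kinetically.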
An asterisk follows results filed as active; ? = inconclusive; . = not tested or not shown; + = active, no number.

SMILES	FMDV inh	Shiga inhibitor	CHX counter	Sm TGR block
COc1ccc(-c2nc3scc(CCNC(=O)c4cccc(Br)c4)n3n2)cc1	-19.0%	.	.	?
Cc1cc(C(=O)N2CCN(c3cccc(C)c3C)CC2)c2c(C)nn(-c3ccccc3)c2n1	0.0%	.	.	13.4%
O=C(C=NNc1ccccc1)c1ccccc1	-2.3%	.	.	.
COc1ccccc1OCC(=O)Nc1ccc2c(c1)C(=O)N(CC1CCCO1)C2=O (centres undefined)	?	24.4	1.3	3.8%
Clc1ccc(CSc2nnc(-c3ccc4c(c3)OCO4)o2)cc1	1.4%	-8.4	1.1	4.6%
CC1(C(=O)OCc2cc(=O)n3cc(Br)ccc3n2)CC1(Cl)Cl (centres undefined)	34.4%	77.8*	36.4*	-0.5%
CCOC(=O)Cn1c(=O)n(-c2ccccc2OC)c2nc(-c3ccc(C(C)C)cc3)nc(C(N)=O)c21	-17.5%	.	.	1.9%
CC(Oc1ccc(F)cc1)C(=O)N1CCC(c2nc3ccccc3s2)CC1 (centres undefined)	?	.	.	-2.0%
Cc1ccc(N2C(=O)NC(=O)/C(=C\c3ccc([N+](=O)[O-])o3)C2=O)cc1	.	-16.8	-2.1	8.91µM*
CN1CCN(C(=O)/C=C/c2ccc3c(c2)OCO3)CC1	10.7%	37.6	26.5*	1.9%
COc1ccc(NS(=O)(=O)c2ccc(NS(=O)(=O)c3ccc4c(c3)OCCO4)cc2)cc1	25.8%	.	.	4.4%
COC(=O)Cn1cnc2c(cnn2-c2ccc(OC)cc2)c1=O	16.9%	42.0	22.8*	-18.0%
C/C(=N\NC(=O)c1ccc(F)cc1)c1cccc(NC(=O)c2ccco2)c1	6.3%	63.8	14.1	-14.3%
Cc1ccc(NC(=O)CN2C(=O)COc3ccc(S(=O)(=O)N4CCCCCC4)cc32)cc1Cl	-18.7%	.	.	-3.9%
O=C(NCC1CCCO1)c1cccc(F)c1 (centres undefined)	9.7%	-4.0	-1.0	11.8%
S=c1nc(-c2ccccc2)c(-c2ccccc2)n[nH]1	-3.0%	-12.8	-4.9	7.1%
CNC(=O)c1cc(C(=O)c2ccccc2C(F)(F)F)c[nH]1	-22.6%	-13.1	-1.7	0.6%
O=C(Nc1cccc2ccccc12)c1cnccn1	32.0%	62.0*	31.0*	1.3%
COc1ccccc1C(=O)Nc1ncc2c(n1)CC(c1ccco1)CC2=O (centres undefined)	.	-4.7	1.1	20µM*
COCCN1CCN(C(=O)c2cnn(-c3nccc(-c4ccccc4OC)n3)c2-c2ccco2)CC1	-16.8%	.	.	.
CCOC(=O)COc1ccc(C)cc1C(=O)c1ccn2nc(-c3ccc(C)cc3)cc2n1	-19.9%	.	.	1.1%
CCc1ccc(S(=O)(=O)c2nnn3c2nc(Nc2ccc(C)c(Cl)c2)c2sccc23)cc1	-8.7%	.	.	4.4%
O=C(NCCN1CCCCC1)c1ccc(F)cc1Cl	0.1%	27.0	12.0*	-0.1%
O=C(Cn1cnc2ccccc2c1=O)c1ccc2ccccc2c1	-13.1%	68.4*	56.4*	-3.7%
CC(=O)c1ccc(N=C2C(=O)Nc3ccccc32)cc1	18.8%	6.0	1.7	8.3%
SMILES	FMDV inh	Shiga inhibitor	CHX counter	Sm TGR block
COCCn1c(C)cc(C(=O)COC(=O)c2cc3c(s2)CCC3)c1C	51.2%	94.8*	30.3*	-27.7%
CSCC[C@@H](C(=O)Nc1ccc2c(c1)OCCO2)N1Cc2ccccc2C1=O	32.1%	58.8	27.3*	4.7%
COc1ccc(-c2cc(OC(=O)c3ccccc3Cl)c3c(C)oc(C)c3c(=O)c2)cc1OC	-1.5%	.	.	?
COc1ccc(N2C(=O)[C@@H]3C[C@H]2CN3Cc2ccc3nccnc3c2)cc1Cl	-13.7%	.	.	.
Cc1cccc(COc2ncnc3nc[nH]c23)c1	-3.5%	35.2*	14.7	6.2%
O=C(CCC1N=C2c3ccccc3N=C(SCC(=O)Nc3ccccc3F)N2C1=O)NCc1ccccc1 (centres undefined)	3.6%	.	.	-6.0%
CCCCOc1ccc(N(CC(=O)NCc2ccccc2)C(=O)c2csnn2)cc1	40.5%	29.6*	26.9	6.5%
CCOC(=O)Cn1cc(C(=O)c2ccccc2F)c2ccccc21	15.6%	44.8	17.2*	12.4%
COc1cccc(CNC(=O)c2ccc3c(c2)sc2nc(-c4ccccc4)cn23)c1OC	-9.7%	.	.	-1.2%
Cc1ccc(CNC(=O)CCn2cnc3ccccc3c2=O)cc1	-24.2%	.	.	3.8%
CC(=O)OCC#CCSc1nnc(-c2cccc(Br)c2)o1	16.1%	.	.	2.7%
COc1nc(-c2ccc(C)cc2)ccc1-c1noc(-c2ccc(C(C)(C)C)cc2)n1	-18.1%	.	.	-1.5%
O=C(Nc1cccc2ccccc12)c1ccc(OC(=S)N2CCOCC2)cc1	.	103.3*	54.9*	-14.0%
NS(=O)(=O)c1ccc(CCNc2ncnc3c2c(-c2ccccc2)cn3-c2ccc(F)cc2)cc1	15.8µM*	10.3	-3.5	-1.5%
CCOc1ccc(NC(=O)CSc2nc3c(c(=O)[nH]2)CCCC3)cc1	-10.0%	.	.	2.5%
c1ccc2oc(CCc3nc4ccccc4o3)nc2c1	19.3%	20.3	14.7*	12.8%
CCC1C/C(=C/c2ccco2)C(=O)/C(=C/c2ccco2)C1 (centres undefined)	.	-1.3	16.2	20µM*
COc1ccc2nc3ccccc3nc2c1	36.6%	69.1*	39.8*	-8.6%
O=C(/C=C/c1cccs1)NCc1ccc2c(c1)OCO2	25.2%	33.9*	37.1*	6.8%
COc1ccc(/C=N/NC(=O)c2cc(C3CC3)[nH]n2)cc1OC	-10.5%	51.6*	10.8	2.7%
CCNC(=S)N/N=C/c1ccc(-c2ccccc2)o1	18.3%	48.9*	23.5*	-9.0%
COc1cc(/C=N/N2CCOCC2)ccc1OCc1ccc(Cl)cc1	20.6%	81.6*	36.9*	5.8%
CCOC(=O)c1sc(NC(=O)c2cccs2)nc1C	70.9%	70.0*	17.3*	17.4%
Cc1cccnc1-c1cccc2c1OC(CNC(=O)C1CCCc3c1[nH]c1ccccc31)C2 (centres undefined)	3.7%	.	.	.
O=c1cc(-c2ccccc2)[nH]c2ccc(Cl)cc12	.	+	43.6*	.
SMILES	FMDV inh	Shiga inhibitor	CHX counter	Sm TGR block
Cc1cc2ccccn2c1C(=S)NC(=O)c1ccccc1	11.3%	37.2*	15.8	-2.7%
CCc1sc(NC(=O)COC)nc1-c1ccccc1	4.3%	-6.0	-0.8	0.0%
O=C1CC(C(F)(F)C(F)(F)C(F)(F)F)=Nc2ccccc2N1	-16.6%	-7.9	-1.2	3.4%
CC[C@H](C)[C@H](NC(=O)[C@H](CCC(=O)O)NC(=O)[C@H](CO)NC(=O)[C@@H](NC(=O)[C@H](C)N)C(C)C)C(=O)N[C@@H](CCC(N)=O)C(=O)N[C@@H](CC(C)C)C(=O)N[C@@H](CCSC)C(=O)N[C@@H](Cc1cnc[nH]1)C(=O)N[C@@H](CC(N)=O)C(=O)N[C@@H](CC(C)C)C(=O)NCC(=O)N[C@@H](CCCCN)C(=O)N[C@@H](Cc1cnc[nH]1)C(=O)N[C@@H](CC(C)C)C(=O)N[C@@H](C)C(=O)N[C@@H](CO)C(=O)N[C@H](C(=O)N[C@@H](CCC(=O)O)C(=O)N[C@@H](CCCNC(=N)N)C(=O)N[C@@H](CCSC)C(=O)N[C@@H](CCC(N)=O)C(=O)N[C@@H](Cc1c[nH]c2ccccc12)C(=O)N[C@@H](CC(C)C)C(=O)N[C@@H](CCCNC(=N)N)C(=O)N[C@@H](CCCCN)C(=O)N[C@@H](CCCCN)C(=O)N[C@@H](CC(C)C)C(=O)N[C@@H](CCC(N)=O)C(=O)N[C@@H](CC(=O)O)C(=O)N[C@H](C(=O)N[C@@H](Cc1cnc[nH]1)C(=O)N[C@@H](CC(N)=O)C(=O)N[C@@H](Cc1ccccc1)C(=O)O)C(C)C)C(C)C	.	8.3	-3.6	.
CC(=O)c1sc(NC(=O)c2ccccc2F)nc1C	13.4%	43.0*	28.4*	8.6%
O=C(Cc1ccc(Cl)cc1)Nc1ccc(Cl)cn1	10.9%	67.0*	44.3*	-4.7%
O=C(Nc1ccc(N2CCOCC2)nc1)c1ccc(C(F)(F)F)cc1	8.91µM*	2.8	10.4	5.0%
O=C(OCc1csc(-c2ccccc2)n1)C1=NN(c2ccccc2)C(=O)CC1	26.2%	.	.	-24.8%
Cc1csc(NC(=O)c2cc3c(C)nn(Cc4ccccc4Cl)c3s2)n1	?	73.3	41.7*	0.3%
COc1cc(CNc2ccc3[nH]c(=O)[nH]c3c2)ccc1OCc1ccc(F)cc1	-19.6%	35.6*	31.4*	?
Cc1ccc(-c2cc(NC(=O)C(C)Oc3ccccc3F)on2)cc1 (centres undefined)	-5.4%	.	.	2.5%
Cc1ccc(NC(=O)CCOc2ccccc2)cc1	55.8%	61.5*	54.1*	?
Cc1ccc2c(c1)c(C)c(C)n2CC(O)Cn1nnc2ccccc21 (centres undefined)	-56.0%	51.7	30.3*	0.0%
COc1ccc2c(c1)CCC/C2=N\Nc1nc(C(=O)NN)cs1	8.9%	75.8*	46.1*	-3.0%
COc1ccc2[nH]c(=O)c(CN(C(=O)c3cccc(Cl)c3)c3ccccc3OC)cc2c1	-7.5%	.	.	2.8%
